aSyn 5UTR act: Activators working through SNCA 5'UTR binding (MLPCN) | activity score, % (tested at 7.5 µM), hits read low | alpha-synuclein 5'UTR reporter, activators screen | hit rate 7.1% among 300,000; in the data active = activity score below about -60%
* hit, by the source's call. Not all results are given here.

SMILES	aSyn 5UTR act
Cc1nn(-c2ccccc2)c(C)c1C(=O)NCCc1ccccc1	-81.8*
O=C(NNC(=S)NC1CCCCC1)c1ccc2c(c1)OCO2	-77.9*
O=C(Nc1ccc(O)cc1)c1ccc(C(=O)c2ccccc2)o1	-120.4*
COC(CN(C(=O)CCl)C(C(=O)NC1CCCCC1)c1ccccc1C)OC (stereo unspecified)	-70.6*
CC(Cc1ccccc1)NC(=O)c1cc2ccccc2o1 (stereo unspecified)	-162.1*
S=c1[nH]nc(Cn2c(-c3ccccn3)nc3ccccc32)n1-c1ccc2c(c1)OCCO2	-75.3*
COC(=O)c1sc(NC(=S)NC(=O)c2cccc(Br)c2)nc1C	-103.6*
Cc1nc2c(-c3ccc(F)cc3)cnn2c(N)c1-c1ccc(F)cc1	-150.3*
Clc1cc(Cl)c2nc(N3CCCCC3)sc2c1	-151.9*
COc1ccc(NC(=O)NCCC2=CCCCC2)cc1	-130.5*
N#C/C(=C\c1ccc(Cl)cc1)c1nc(-c2ccco2)cs1	-66.0*
COc1cccc(/C=N/NC(=O)N/N=C/c2cccc(OC)c2O)c1O	53.0
O=C(N/N=C/c1sc(=O)n(-c2ccccc2)c1Cl)c1ccccc1	-83.9*
Cc1ccc(N2Cc3ccccc3C2=S)cc1	-154.0*
N=c1c2c(n(Cc3cccc(Cl)c3)c3c1CCC3)CCCC2	54.6
COc1ccc(NC(=O)c2cccc(Oc3ccccc3)c2)cn1	-108.5*
Fc1ccc(COc2ccc(-c3nnco3)cc2)c(Cl)c1	-96.4*
O=C(Nc1nccs1)c1ccc(COc2c(F)c(F)cc(F)c2F)cc1	-107.3*
COCC(C)n1c(C)cc(C(=O)CSc2ncccn2)c1C (stereo unspecified)	-75.9*
Cc1cc(=O)oc2cc(NC(=O)c3cccc(S(=O)(=O)N(C)C)c3)ccc12	-111.5*
CCN(CC)c1ccc(Nc2nc(-c3cccnc3)cs2)cc1	-210.1*
Cc1ccc(Cl)c(OCC(=O)Nc2ccc3c(c2)OCCO3)c1	-146.1*
COC(=O)c1cccc(NC(=O)NC23CC4CC(CC(C4)C2)C3)c1	-98.2*
CC(C)(C)c1ccc(C(=O)NCCN2CCOCC2)cc1	-189.7*
C(=C\c1nc(-c2cccnc2)no1)/c1ccccc1	-153.5*
SMILES	aSyn 5UTR act
O=C(Nc1nc(-c2ccccc2)cs1)c1ccco1	-98.2*
CN(C)S(=O)(=O)c1ccc(C(=O)NCCSc2ccccc2)cc1	-115.5*
Cc1cc(/C=N/NC(=O)c2ccsc2)c(C)n1-c1cnccn1	-76.6*
CC1(C)N=C(N)N=C(N)N1c1ccc(Oc2ccc(Cl)cc2)c(Cl)c1	85.1
COc1ccc(-c2nnc(SCC(=O)c3cccs3)o2)cc1	-140.2*
CCC(=O)NCCc1nc2cc(NC(=O)c3ccco3)ccc2n1C	-72.7*
Cc1ccc(Nc2ncccc2C(=O)O)cc1C	-104.0*
Cc1cc(N(C)/N=C/c2ccccc2O)nc(-c2ccccc2O)n1	-97.2*
COC(=O)c1ccc(N=Nc2ccccc2)cc1	-131.9*
Cc1ccc(NC(=O)Nc2ccc3c(c2)nc(C)n3C)cc1C	-126.6*
Clc1ccc(/C=N/Nc2ccccn2)cc1	-162.9*
Cc1nc2oc3ccc(F)cc3c(=O)c2cc1C(=O)O	-75.3*
Cc1cccc(N(C(=O)c2nsc(Cl)c2Cl)C(C(=O)NC2CCCC2)c2ccc(O)cc2)c1 (stereo unspecified)	-82.1*
CC(=O)Nc1nc2ccccc2n1CCOc1ccccc1Cl	73.3
Cc1nc(N)sc1-c1csc(Nc2ccccn2)n1	-168.4*
Nc1sccc1C(=O)c1ccc(Cl)cc1	-119.5*
CCCNC1=C(N(C(C)=O)c2cccc(F)c2)C(=O)c2ccccc2C1=O	91.7
COc1ccccc1Oc1ccc(N/C=C/C(=O)c2ccco2)cc1	-199.1*
C/C(=N\NC(=O)c1c([N+](=O)[O-])c(C)nn1C)c1ccc(NC(=O)c2ccc(C)o2)cc1	-104.2*
CC(=O)N(C)c1ccc(N=Nc2c(C)[nH]n(C(N)=S)c2=O)cc1	-112.5*
CS(=O)(=O)N1CCN(c2nc3ccc(Cl)cc3s2)CC1	-98.9*
CCN(CC)c1ccc(NC(=S)NC(=O)c2cccs2)cc1	-156.1*
O=C(c1cnsn1)N1CCC(CO)(Cc2cccc(F)c2)CC1	-138.1*
CN1CCSc2ccc(C(=O)Nc3ccc(Cl)cc3)cc21	-215.0*
CCCCc1ccc(-c2ccc(C)cc2O)nc1	84.4
SMILES	aSyn 5UTR act
O=C1CN(C(=S)NC(=O)c2ccc(-c3ccccc3)cc2)CCN1	-78.6*
CCc1c(C)[nH]c(C(=O)OCc2ccccc2)c1C	-74.7*
C/C(=N\NC(=S)Nc1ccccc1)C1Cc2ccccc2C(=O)O1 (stereo unspecified)	-154.4*
CCCNc1nc(C)nc2c1cnn2CCc1ccccc1	-104.9*
Cc1csc(NC(=O)Cc2ccc(F)cc2)n1	-64.7*
Cc1cnc(NC(=O)COc2ccccc2Cl)s1	82.0
O=C(CCSc1ccc(Cl)cc1)N1CCCCCC1	-133.0*
Cc1cccc(Nc2ncc3c(n2)CC(C)CC3=O)c1 (stereo unspecified)	-127.4*
CSc1nnc(-c2cc3c(s2)-c2ccccc2CC3)o1	-169.5*
Cc1c(-c2ccccc2)[n+](=O)c(-c2ccc(Br)cc2)c(C)n1[O-]	-101.7*
O=C(NC(=S)Nc1ccccc1F)C1CCCCC1	-87.8*
Cn1nnnc1N=N/C(=N/Nc1ccccc1)c1ccccc1	103.6
Cc1ccc(N/N=C2\CCS(=O)(=O)c3sccc32)cc1	-89.5*
COc1ccc(-c2nc(-c3ccc(C(=O)O)cc3)no2)cc1	-90.0*
Nc1c(C(=O)c2ccc(Cl)cc2)sc2nc3c(cc12)CCC3	-107.8*
O=C(Nc1cc(Cl)ccc1O)c1cc(-c2ccco2)on1	-232.7*
Clc1ccc(-c2n[nH]c3c2Cc2ccccc2-3)cc1Cl	-66.3*
O=C(Nc1ccc2c(c1)CCC2)c1cnccn1	-175.4*
COc1ccc(NC2=C(Cl)C(=O)N(CCc3ccccc3)C2=O)cc1	-68.0*
Clc1cccc(N/N=C/c2ccc(N3CCOCC3)s2)c1	-167.4*
CCOc1cc(/C=C/C(=O)c2ccc(O)cc2)ccc1OCC(=O)N(C)C	-94.1*
NC(N)=NC(=S)Nc1ccc(Cl)cc1	-105.8*
COc1ccc(/C(C)=N/Nc2ccccc2Cl)c(O)c1	-102.4*
Cc1ocnc1C(=O)Nc1ccc(Cl)cc1	-166.9*
CC1(C)CC(=O)C2=C(C1)Nc1ccccc1N=C2	-162.9*
SMILES	aSyn 5UTR act
CCCC1CCC(c2nc(-c3cccnc3)no2)CC1 (stereo unspecified)	-166.3*
O=C(O)c1ccc(-c2nc(-c3ccccc3)cs2)cc1	-140.3*
COc1cccc2cc(C(=O)Nc3cccc(C)n3)c(=O)oc12	-166.6*
Cc1cc(C(=O)CSc2ncccn2)c(C)n1Cc1ccco1	-68.6*
Cc1ccc(-c2nn(-c3ccccc3)cc2CO)o1	-82.2*
Cc1ccc2c(c1)COc1c3ccc(C(=O)NCCO)cc3nn1-2	-157.6*
COc1cc2c(cc1NC(=O)C(C)Sc1cccc[n+]1[O-])oc1ccccc12 (stereo unspecified)	-241.2*
Cn1cc(Cl)cc(C(=O)Nc2ccccc2)c1=O	-133.2*
CC1CCCN(c2ccc(C(=O)NCc3cccs3)cn2)C1 (stereo unspecified)	-84.9*
COCCCNC(=S)N/N=C/c1ccc(N(C)C)cc1	-112.5*
COc1ccc(-c2nc(CS(=O)CC(=O)NCCCN3CCCC(C)C3)c(C)o2)cc1OC (stereo unspecified)	-101.0*
COc1ccc(NC(=O)/C=C/c2ccc(F)cc2)cn1	-113.9*
CC1(C)Nc2ccccc2C(=O)N1c1ccc(Br)cc1	-84.0*
CCOc1ccc2nc(/N=C/c3c(C)[nH]n(-c4ccc(C)cc4)c3=O)sc2c1	-143.0*
N=c1c(C(=O)NCCN2CCOCC2)cc2c(=O)n3ccccc3nc2n1CCc1ccccc1	-82.8*
CCCCNc1cnn(-c2ccccc2)c(=O)c1Cl	-74.2*

Source: PubChem BioAssay
